Measurements: PubChem BioAssay (NCATS)
Inconclusive results are not listed. Unmarked numbers belong to inactive results. The source made the active and inactive calls. The call rests on the fitted dose curve; in most records, active means well fitted inhibition curve with a large enough effect; inconclusive means small, poorly fitted or top-dose-only effect; inactive means flat fitted curve, though single readings scatter.

Each molecule was assayed on KB-3-1 (assay: Cytotoxic Profiling of Annotated Libraries Using Quantitative High-Throughput Screening (AID 1296008; further: nearly all actives have a fitted effect of over 60% in size)). Settings: Five cell lines viability, CellTiter-Glo ATP luminescence, 48-72 h; max response: stronger effect = lower value.
Procedure, shortened: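 Cytotoxicity was measured as CellTiter-Glo ATP luminescence, read after 10 min at room temperature. Compound treatment of the cells lasted 48 or 72 hr at 37 degrees Celsius in a qHTS format.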
On the % scale 0 is the no-effect control and ±100 the full control effect; potency means the concentration at half of the fitted maximal effect.

Compound	outcome	max response	Potency
CC(=O)c1cc2c(cc1O)OC(C)(C)C=C2	inactive	–	–
O=C1C=CC(O)(/C=C/C(=O)OC[C@H]2O[C@@H](Oc3ccc(O)cc3)[C@H](O)[C@@H](O)[C@@H]2O)C=C1	–	-7.33%	–
O=C(O)CC1CCC(c2ccc(-c3ccc4nc(C(=O)NCc5ccc(OC(F)(F)F)cc5)cn4c3)cc2)CC1 (centres undefined)	–	-0.0408%	–
CC12CCC(OC3OC(CO)C(O)C(OC4OC(CO)C(O)C(O)C4O)C3O)CC1=CCC1C2CCC2(C)/C(=C3/COC(=O)C3)CCC12O (centres undefined)	–	-7.93%	–
O=C(CN1C(=O)C2(CCCC2)NCC1c1cc(F)cc(F)c1)Nc1ccc2c(c1)CC1(C2)C(=O)Nc2ncccc21 (centres undefined)	inactive	–	–
C[C@@H]1O[C@@H](O[C@H]2[C@H](O)[C@@H](O)[C@H](OC[C@H]3O[C@@H](OC(=O)[C@]45CCC(C)(C)C[C@H]4C4=CCC6[C@@]7(C)CC[C@H](O[C@@H]8OC[C@H](O)[C@H](O[C@@H]9O[C@H](CO)[C@@H](O)[C@H](O)[C@H]9O)[C@H]8O)[C@@](C)(CO)C7CC[C@@]6(C)[C@]4(C)CC5)[C@H](O)[C@@H](O)[C@@H]3O)O[C@@H]2CO)[C@H](O)[C@H](O)[C@H]1O (some centres undefined)	–	8.88%	–
O=C(Nc1nc2ccccc2n1CCc1ccccc1)c1ccccc1	–	5.59%	–
C[C@H]1O[C@@H](O[C@H]2CC[C@@]3(C)C(CC[C@]4(C)C3CC=C3C5CC(C)(C)CC[C@]5(C(=O)O)CC[C@]34C(=O)O)C2(C)C)[C@H](O)[C@@H](O)[C@@H]1O (some centres undefined)	–	4.81%	–
CCc1c(-c2ccccc2)c(-c2ccccc2)nn1-c1ccccc1-c1cccc(OCC(=O)O)c1	inactive	–	–
Cc1cc(C(=O)Nc2cccc(C(=O)Nc3cccc(C(F)(F)F)c3)c2)on1	–	-0.787%	–
C[C@@H]1C(=O)O[C@H](C)[C@H]1CC(=O)[C@](C)(O)[C@H]1CC[C@@]2(O)C3=CC(=O)[C@@H]4C[C@@H](O)[C@@H](O)C[C@]4(C)C3CC[C@]12C (some centres undefined)	–	-2.99%	–
CC/C=C\[C@H](O)[C@H](O)C1=C(C)C(=O)[C@]2(O1)C(=O)N[C@@](OC)(C(=O)c1ccccc1)[C@@H]2O	–	7.92%	–
CC(O)(CC(=O)O)CC(=O)OCc1ccc(O[C@@H]2O[C@H](CO)[C@@H](O)[C@H](O)[C@H]2O)cc1 (some centres undefined)	inactive	–	–
COC(=O)C1=CO[C@@H](O[C@@H]2O[C@H](CO)[C@@H](O)[C@H](O)[C@H]2O)[C@H]2[C@@H]1C=C[C@@]21C=C([C@H](C)O)C(=O)O1	inactive	–	–
CC1CCC2(OC1)OC1CC3C4CC=C5CC(O)CC(O[C@@H]6OC[C@@H](O)[C@H](O)[C@H]6O)C5(C)C4CCC3(C)C1(O)C2C (some centres undefined)	–	5.9%	–
Cc1cc(OCc2nc(-c3ccccc3Cl)cs2)ccc1OCC(=O)O	inactive	–	–
CC(C)(C)NCCCNC(=O)c1cccc(Br)c1	–	6.67%	–
CN(C)C(=O)NC1CCC(CCN2CCN(c3cccc(Cl)c3Cl)CC2)CC1 (centres undefined)	–	-7.32%	–
C[C@@H]1C(=O)O[C@H]2[C@H](O)C34[C@H]5C[C@@H](C(C)(C)C)C36[C@@H](OC(=O)[C@@H]6O)O[C@@]4(C(=O)O5)[C@@]12O (some centres undefined)	–	-3.61%	–
CC(C)c1cccc2c(-c3ccccc3)cc(-c3ccc(-c4ccc(C(=O)O)cc4)[nH]3)nc12	–	-3.11%	–

Compound	outcome	max response	Potency
C=C1CCC[C@]2(C)CC[C@@H](C(=C)C(=O)O)[C@H](O)[C@@H]12	–	1.72%	–
CC(C)CC(=O)OC1OC=C(CO[C@@H]2O[C@H](CO)[C@@H](O)[C@H](O)[C@H]2O)C2CC(O)C(O)(CO)C12 (some centres undefined)	–	2.5%	–
CC(C)=C/C=C\[C@H](C)[C@H]1CC[C@]2(C)C[C@@H]3C(C)=CC(=O)C3/C(CO)=C\C[C@@H]12 (some centres undefined)	inactive	–	–
OCC1OC(Oc2cc(O)cc(/C=C/c3ccc(O)cc3)c2)C(O)C(O)C1O (centres undefined)	–	5.61%	–
C[C@@H]1CCN(C(=O)N2CCCC2)C[C@@H]1N(C)c1ncnc2[nH]ccc12	–	6.14%	–
O=C(/C=C\n1cnc(-c2cc(C(F)(F)F)cc(C(F)(F)F)c2)n1)N1CC(F)(F)C1	–	–	7.31 µM (active)
C=CC(=O)Nc1cc(Nc2nccc(-c3c[nH]c4ccccc34)n2)c(OC)cc1N(C)CCN(C)C	–	–	8.2 µM (active)
CC1(C)CC[C@]2(C(=O)O[C@@H]3O[C@H](CO)[C@@H](O)[C@H](O)[C@H]3O)CC[C@]3(C)C(=CCC4[C@@]5(C)CC[C@H](O[C@@H]6O[C@H](C(=O)O)[C@@H](O)[C@H](O)[C@H]6O)[C@@](C)(CO)C5CC[C@]43C)C2C1 (some centres undefined)	–	-0.849%	–
C[C@H](C/C=C/C(C)(C)O)[C@H]1CC[C@@]2(C)[C@@H]3[C@@H](O[C@@H]4O[C@H](CO)[C@@H](O)[C@H](O)[C@H]4O)C=C4C(CC[C@H](O)C4(C)C)[C@]3(C=O)CC[C@]12C (some centres undefined)	–	8.11%	–
C=CC1(C)CC(OC(=O)/C(C)=C\COC(C)=O)C(C(=C)C(=O)O)C(O)C1C(=C)CO (centres undefined)	–	8.05%	–
Cc1cccc(Oc2cnc(=O)[nH]c2)c1	–	3.8%	–
COc1ccc(/C=C\C(=O)O)c(O[C@@H]2O[C@H](CO)[C@@H](O)[C@H](O)[C@H]2O)c1	inactive	–	–
COC(=O)C1=CO[C@@H](O[C@@H]2O[C@H](CO)[C@@H](O)[C@H](O)[C@H]2O)C2C1C(=O)C[C@H]2C (some centres undefined)	inactive	–	–
CC1=CC(=O)CC2C1(O)CCC(C)C21CC(c2ccoc2)OC1=O (centres undefined)	–	-1.68%	–
Cc1cc(O)cc(O[C@@H]2O[C@H](CO)[C@@H](O)[C@H](O)[C@H]2O)c1	–	4.47%	–
CCCCNc1ncc2c(-c3ccc(CN4CCN(C)CC4)cc3)cn(C3CCC(O)CC3)c2n1 (centres undefined)	–	–	1.03 µM (active)
CN1C2CCC1CC(OC(=O)[C@H](CO)c1ccccc1)C2 (some centres undefined)	–	-9.98%	–
C/C=C/c1ccc2c(c1)[C@@H](C)[C@H](c1ccc(O)cc1)O2	–	-2.15%	–
CC1C(OC(=O)c2ccccc2)C(O)C2C(C(=O)O)=COC(OC3OC(CO)C(O)C(O)C3O)C12 (centres undefined)	inactive	–	–
